The list is not random: actives were taken first. Their share in the collection is about 19%.
IL-1B inflam inh: blocks inflammasome-driven IL-1 beta release; THP-1 LPS/ATP IL-1B secretion, AlphaLISA, 16 h; active compounds read low; activity change, % at 57.5 µM; hit rate 4.7% among 360,000; AID 743279; in the data active = activity change below about -50%; inconclusive = mostly about -30% to -49%; note: % is set by controls: 0 for no effect and ±100 for the full control effect
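Secreted IL-1B measured by AlphaLISA bead assay after 16 h compound exposure of THP-1 cells; compounds (final up to 57.5 uM) added 1 h before LPS (250 ng/mL) and ATP (1.25 mM) stimulation; lower signal means less secretion.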
DT40 TDP1 no CPT: qHTS for Inhibitors of human tyrosyl-DNA phosphodiesterase 1 (TDP1): qHTS in cells in absence of CPT; DT40 Tdp1-/- hTDP1 cells, no CPT, ATP luminescence, 48 h; Potency, µM (highest dose often 46.2 µM), for inactives: at the highest dose activity change, negative = growth inhibition, actives largely listed as inhibitors; hit rate 15% among 420,000; AID 686978, 2013; note: potency is the fitted concentration of half-maximal effect; % is set by controls: 0 for no effect and ±100 for the full control effect; nearly all actives have a fitted effect of over 55% in size
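Luminescent ATP content (CellTiter-Glo) served as the growth readout. Knockout chicken DT40 cells expressing human TDP1 were exposed to compounds without camptothecin for a minimum 48 hr at 37 °C.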
SW480 rerep: induces DNA re-replication in SW480 colon adenocarcinoma cells; SW480 DNA re-replication, Hoechst DNA content imaging, 48 h; hit rate 1.8% among 340,000; Potency, µM (titrated, usually from 46.1 µM), for the others: at the top dose re-replication activation, usual class: activators; note: potency is the fitted concentration of half-maximal effect; % of control where 0% means no effect; nearly all actives have a fitted effect of over 55% in size
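Compounds, transferred as 23 nL by pin tool, were incubated with cells for 48 hr; DNA content per nucleus was then quantified by Hoechst staining and fluorescence plate imaging.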
Chronic BCR inh: blocks chronic active B-cell receptor signaling. ABC-DLBCL IkBa-CBG/CBR reporter, luminescence ratio, 4 h. Potency, µM (highest dose often 46.1 µM), for the others: at the highest dose activity change, negative = inhibition, usual class: inhibitors. hit rate 0.05% among 340,000. AID 493014; active = well fitted inhibition curve with a large enough effect in the signal ratio, with a control signal flat, not every such curve was filed as active; inconclusive = small, poorly fitted or top-dose-only effect, or effect the other way, or a change in a side signal; the % refers to the signal ratio;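 note: potency is the fitted concentration of half-maximal effect; plate controls were basal doxycycline-induced cells for no effect and cells given 10 µM MG132 for full effect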
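Concentration-response series (up to 46 uM) were applied to TMD8 dual-reporter cells for 4 h at 37C with doxycycline. Green/red ratio, after filter-overlap correction, defined %Activity; red signal alone was normalised to basal cells and zero luminescence.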
DT40 TDP1 CPT: DT40-hTDP1 cell growth loss with CPT; AID 686979; hit rate 12% among 420,000; chicken DT40 Tdp1-/-;hTDP1 cells + 20 nM CPT, ATP luminescence, 48 h; Potency, µM (series often up to 46.2 µM), without a hit: at the top dose activity change, negative = growth inhibition, actives largely listed as inhibitors; note: potency is the fitted concentration of half-maximal effect; % is set by controls: 0 for no effect and ±100 for the full control effect; nearly all actives have a fitted effect of over 55% in size
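Cell growth measured by CellTiter-Glo luminescence after a minimum 48 h, 37 C compound exposure with 20 nM CPT in Tdp1-knockout DT40 cells stably expressing hTDP1, seeded 400/well; qHTS titration format.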
MCF10A rereplic: inducers of DNA re-replication in MCF 10A breast cells; MCF 10A DNA re-replication, Hoechst nuclear intensity, 48 h; Potency, µM (series often up to 46.1 µM), without a hit: top-dose activity, positive = re-replication, hits mostly activators; hit rate 2.9% among 350,000; note: potency is the fitted concentration of half-maximal effect; % of control where 0% means no effect; nearly all actives have a fitted effect of over 50% in size
Starred values were filed as active, the others as inactive; u = inconclusive; x = no result given. Unless noted, calls come from the whole dose curve; as a rule, active = well fitted curve in the direction sought with a large enough effect; inconclusive = small, poorly fitted or top-dose-only effect, or another doubt; inactive = no such curve, though single readings can be large; an effect the other way counts as inactive or inconclusive.

SMILES	IL-1B inflam inh	DT40 TDP1 no CPT	SW480 rerep	Chronic BCR inh	DT40 TDP1 CPT	MCF10A rereplic
OC(Cc1cccc(Br)c1)c1ncc(-c2cccc(C(F)(F)F)c2)[nH]1 (stereo not drawn)	-8.4	16.4µM*	x	x	u	x
CC(C)(C)c1ccc(C(=O)Nc2ccc(-c3nc4ccccc4o3)c(O)c2)cc1	x	-16.9%	x	x	5.3%	x
COc1ccc(CCNC(=O)CCc2cn(Cc3ccccc3Cl)c3ccccc23)c(OC)c1	x	16.4µM*	x	x	u	x
Cc1ccc(Sc2c(C(=O)Nc3ccc(F)cc3F)c(C(F)(F)F)nn2C)cc1	0.0	u	u	13.1%	18.4µM*	7.6%
CCOc1ccc(C(=O)COC(=O)c2c(-c3ccccc3)noc2C)cc1	28.9	20.6µM*	u	0.9%	u	6.51µM*
COc1cccc(OC)c1C(=O)Nc1ccc(Br)c(C(=O)c2ccccc2)c1	-4.6	16.4µM*	0.4%	14.4%	u	0.6%
Cc1ccc(Cl)cc1N1CCN(C(=O)c2cc(S(=O)(=O)N3CCCC3)cn2C)CC1	x	23.1µM*	x	x	16.4µM*	x
CC1=C(C(=O)N2CCCC(N3CCN(c4ccccc4F)CC3)C2)OCCO1 (stereo not drawn)	2.8	-0.5%	-2.3%	-2.4%	2.6%	-1.2%
COc1ccc(-c2cc(-c3ccccc3)c(C#N)c(SCC(=O)O)n2)cc1	-5.8	u	u	x	-27.8%	-0.2%
Cc1ccc2nc(-c3ccc(N4CCOCC4)cc3)c(Nc3ccccc3C)n2c1	x	18.4µM*	x	x	16.4µM*	x
COCCNC(=O)C(c1ccc(C)cc1)N(C(=O)CCC(=O)Nc1ccccn1)c1ccccc1C (stereo not drawn)	60.8	u	-9.3%	11.9%	5.0%	0.8%
Cc1[nH]n2c(=O)c3c(nc2c1-c1ccc(F)cc1)CCCC3	8.1	u	-3.3%	5.5%	16.4µM*	-8.9%
CO/N=C(/C(=O)N[C@@H]1C(=O)N2C(C(=O)O)=C(CSc3nc(C)c(CC(=O)O)s3)CS[C@H]12)c1csc(N)n1	x	x	-2.2%	x	x	-2.7%
OCCn1c(-c2ccc(F)cc2)csc1=Nc1ccccc1	-52.7*	20.6µM*	-0.1%	2.9%	u	u
CCCCOc1ccc(N2C(=O)C(C)CNC2=S)cc1 (stereo not drawn)	42.0	6.5%	-3.0%	x	10.5%	1.3%
CC(=O)CSc1nc(-c2ccccc2)c(-c2ccccc2)o1	-12.1	2.7%	u	-0.2%	-29.7%	8.5%
C=CCNC(=O)c1ccsc1N	37.5	u	x	x	u	x
COc1cc(/C=C/C(=O)N(Cc2ccccc2)c2ccccn2)cc(OC)c1OC	0.0	29.1µM*	0.1%	u	u	2.8%
CCN1C(=O)CS/C1=N\S(=O)(=O)c1ccccc1	1.1	-5.7%	3.0%	u	-20.2%	-0.6%
O=c1c2ccccc2nc(/C=C/c2c[nH]c3ccccc23)n1CCO	-92.3*	6.51µM*	15.9%	-2.1%	4.61µM*	u
COc1ccc(S(=O)(=O)N2C[C@H]3CON(C)[C@H]3C[C@H]2c2ccc(-c3cccc(F)c3)cc2)cc1	-28.8	u	x	x	-14.0%	x
Nc1nc(-c2ccccc2)ns1	28.2	-11.0%	0.3%	x	-1.9%	0.5%
